In all, about 68,000 sequences were measured (“fluorescence intensity (a.u.)”: median about 9,100, highest 2% from about 16,000 on). The sample holds the highest values, similar sequences and a random draw of the others, so the mix is not that of the screen.

Sequence of OsWRKY34 (Q0JBA9 entry or part of it): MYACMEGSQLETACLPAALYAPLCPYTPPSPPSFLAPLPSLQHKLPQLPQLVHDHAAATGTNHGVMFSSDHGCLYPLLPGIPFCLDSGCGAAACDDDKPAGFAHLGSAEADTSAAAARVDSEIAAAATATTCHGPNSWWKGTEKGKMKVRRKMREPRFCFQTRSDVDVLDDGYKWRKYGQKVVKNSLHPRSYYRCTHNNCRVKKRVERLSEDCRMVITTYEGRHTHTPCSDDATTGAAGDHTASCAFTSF

The target of the assay is OsWRKY34 (Oryza sativa, UniProt Q0JBA9 1-250). Put plainly: protein-binding microarray (RPBM); PBS, 2% BSA, 51.3 ng/ul salmon testes DNA, 50 uM zinc acetate, 200 nM TF, 25 C, 1 h; high values mean tight binding. The conditions noted are these: protein: recombinant; tags: N-terminal polyhistidine and DsRed monomer fusion (pET32a); label: CyDye5-dUTP incorporated in the synthesized complementary strand; 3' TTTTT single-stranded linker to array surface; dsDNA, one strand shown. In outline:
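The binding signal for each feature is its fluorescence intensity in arbitrary units. An Axon 4000B scanner was used to read a custom Agilent array that had been made double-stranded with Cy5-dUTP primer extension, blocked with 2% BSA, incubated at 25 °C for 1 h with 200 nM protein in PBS, 2% BSA, salmon testes DNA and 50 µM zinc acetate, and washed. The protein was an N-terminal polyhistidine–DsRed transcription factor fusion from E. coli BL21-CodonPlus, purified on Ni–NTA.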
Take “GCTACATCAGCGGCGGAGGTGGAGGTGGAGGGGTAAGGTGCGGAGTCACCTAGTGCAG”: the binding signal is 11600 fluorescence intensity (a.u.).
For the sequence “ATTCCGGTCATTTACGCGCTTTTAGCTTTGCCCTTCATTTCGGAGTCACCTAGTGCAG”, the binding signal is 17200 fluorescence intensity (a.u.).
With “CTCCATCCTAAAATGTTTGACGCCGTTGACTTTTTTAAATCGGAGTCACCTAGTGCAG” the figure was 24500 fluorescence intensity (a.u.); with “CAATTTCGAGCTTCGTATCAGCATATGCTATTCCCTATTGCGGAGTCACCTAGTGCAG”, 10500 fluorescence intensity (a.u.).
Regarding “ATCCCACCGTGGCGCCACCCTATTGGGCCCTACTCTTCAGCGGAGTCACCTAGTGCAG”, the binding signal is 8780 fluorescence intensity (a.u.).
Consider “GGATACTGCACAGCCCTTGATCACAATACAGTGCATTTCTCGGAGTCACCTAGTGCAG”, for which the binding signal was 9450 fluorescence intensity (a.u.).
“ATCCGATTTTTTTTCGCAATCTCCGAAATTTCACTTCTATCGGAGTCACCTAGTGCAG”: the binding signal was 11200 fluorescence intensity (a.u.).
For the sequence “CTTTCCTTTCTTTGTTTTTTATCTTTGTTTTCTTTCTTCCCGGAGTCACCTAGTGCAG”, the binding signal is 11800 fluorescence intensity (a.u.).
The value for “CTCTCTCTCTCTCTCTCTCTCTCTCTCGATGCCGACGCTTCGGAGTCACCTAGTGCAG” was 11000 fluorescence intensity (a.u.).
With “ACGCTTGGTGGGGTGGGGTGGTGCTGGTGCCATGAACTGCCGGAGTCACCTAGTGCAG”, the binding signal was 22300 fluorescence intensity (a.u.).
The value for “GTTTGCATGTTAAGCTTTAGGATTTGGTGGGTTATAATTTCGGAGTCACCTAGTGCAG” was 10800 fluorescence intensity (a.u.).
Turning to “CGGGCGGCGGGTGCGGACTGCGGAGGAGGCTGGCGGGGCACGGAGTCACCTAGTGCAG”, the binding signal was 8630 fluorescence intensity (a.u.).
Consider “GTCTCGGTCTTTTCGATCTCGGTCTTTTCGGTTCGGTCTTCGGAGTCACCTAGTGCAG”, for which the binding signal is 9340 fluorescence intensity (a.u.).
With “GCCTTTTCTTGACTCGGTGGTGGGAGGGGAATTTTCGTGACGGAGTCACCTAGTGCAG”, the binding signal is 27000 fluorescence intensity (a.u.).
Turning to “CACCACCTTTGTTTGCTGCTCTCCATTTTTTTTCTTCGTTCGGAGTCACCTAGTGCAG”, the binding signal is 10200 fluorescence intensity (a.u.).
In the case of “TCCATGGATATTTTGTCTCTTCTGCTTGATCACTAGGCCCCGGAGTCACCTAGTGCAG”, the binding signal is 10100 fluorescence intensity (a.u.).
Consider “AACCCTAGCTCTTCACAGCTTCCATGGCTCTTCTCTCTCTCGGAGTCACCTAGTGCAG”, for which the binding signal is 12500 fluorescence intensity (a.u.).
Regarding “TGTGGTGTGCTTGAGGTGCTTTTGAGTTTTAAATAGATTACGGAGTCACCTAGTGCAG”, the binding signal was 8520 fluorescence intensity (a.u.).
“TTGGTTGCATGTTTTTTCACGTAAAATCTTAATTTTTGCACGGAGTCACCTAGTGCAG”: the binding signal is 8150 fluorescence intensity (a.u.).
As for “TTCAATGACAATGTTGACTTTTTGACAAACGTTTAACCTTCGGAGTCACCTAGTGCAG”, the binding signal was 10200 fluorescence intensity (a.u.).
Consider “TTTTTAATAGATAACGTCGTTGACTTTTTCTCACATGTTTCGGAGTCACCTAGTGCAG”, for which the binding signal was 25600 fluorescence intensity (a.u.).
Regarding “AGGTGGGGAGCGGCGGACTCGCGGTTGGGTTTGTGTGGTTCGGAGTCACCTAGTGCAG”, the binding signal is 14200 fluorescence intensity (a.u.).
The value for “ATAATAATATTTTTCACCTATGCCATACTTCTTTTGTCAACGGAGTCACCTAGTGCAG” was 8040 fluorescence intensity (a.u.).
Take “CCCATCACCACTCTGCCCACATCCCGGCGTCGCTTCGTGTCGGAGTCACCTAGTGCAG”: the binding signal is 9120 fluorescence intensity (a.u.).
In the case of “GAGTTTTTACTTTGTAATGTTTGACCACTCGTCTTATTCACGGAGTCACCTAGTGCAG”, the binding signal was 8880 fluorescence intensity (a.u.).
With “CCATTCCTCTGTTTACCTCTGCTCTGTATACATACTCCGGCGGAGTCACCTAGTGCAG” the figure was 9220 fluorescence intensity (a.u.).
With “CCGTTGACTTGGATTTGTTCCTTTTTCATTTTTTATCGTTCGGAGTCACCTAGTGCAG”, the binding signal is 14700 fluorescence intensity (a.u.).
For the sequence “CGTGGGCCCCACCCGTGCCAGCTCACCTCATCCCCACCACCGGAGTCACCTAGTGCAG”, the binding signal is 8940 fluorescence intensity (a.u.).
On to “CCCTAAATATTTGACGCCGTTGACTTTTTTAAATATGTTTCGGAGTCACCTAGTGCAG”, for which the binding signal is 27300 fluorescence intensity (a.u.).
The value for “TACCCACACCGATCTGCCGCTGCCCAGTTCCACCTACTTTCGGAGTCACCTAGTGCAG” was 16800 fluorescence intensity (a.u.); that for “CCCACCTCGCCTTTCGATTGCGCGATCACCCACCTTTATACGGAGTCACCTAGTGCAG” was 10000 fluorescence intensity (a.u.).
With “CCGCACCTCTCTCTACACGCACGCGTCTCTCCCATCTCCCCGGAGTCACCTAGTGCAG” the figure was 9030 fluorescence intensity (a.u.); with “GGGAGGGGAGGACGGCGACGGCGGCGGCGGCGGGGTGTGGCGGAGTCACCTAGTGCAG”, 10800 fluorescence intensity (a.u.); with “TCCCACCCGCTGCCACCAAAACCCTCCCCGCGCCCGGTCCCGGAGTCACCTAGTGCAG”, 10500 fluorescence intensity (a.u.).
As to “CTCCTACTGCCTACCGCCGACGCAGAACTCCGTGGGTTACCGGAGTCACCTAGTGCAG”, the binding signal is 8210 fluorescence intensity (a.u.).
On to “ACTCCCTCCGTTTCACAATGTAAGTCATTCTAGCATTTCCCGGAGTCACCTAGTGCAG”, for which the binding signal is 9500 fluorescence intensity (a.u.).
“GCCGGATCCAGATCTCCACCGCCTCGCCTCGCCGCGCCGCCGGAGTCACCTAGTGCAG”: the binding signal is 10400 fluorescence intensity (a.u.).
Turning to “TCCATCATCGTCGTCTCTGTGTGTGTCTGTGTGTGTGTGTCGGAGTCACCTAGTGCAG”, the binding signal was 17900 fluorescence intensity (a.u.).
Take “CTTAGTTCTCCGCGCTATTCACTTCTGCGCCGTCGCTTTTCGGAGTCACCTAGTGCAG”: the binding signal was 8640 fluorescence intensity (a.u.).
“CTTCTTCCACTTGAAGCTTTTTCTCTCTTGGTCTTATCCTCGGAGTCACCTAGTGCAG”: the binding signal was 9690 fluorescence intensity (a.u.).
On to “TTGGGAGGGAGAGTGGTAAAGGGTGCTGGGGCTTTGGCTGCGGAGTCACCTAGTGCAG”, for which the binding signal was 8840 fluorescence intensity (a.u.).
The value for “TGCGTACACTCCTTTGAAACCCCATTGCTATGTAGACAATCGGAGTCACCTAGTGCAG” was 8020 fluorescence intensity (a.u.).

Values taken from PMC7819943, “Rice protein-binding microarrays: a tool to detect cis-acting elements near promoter regions in rice”.
